Source: the OligoGym collection

The sequences below were run against INF2 (assay: pooled miR-30 sensor sort-seq; sequence = guide strand). Conditions: shRNA.
Also: reference of the scale not given here.

| Sequence | sensor-assay potency score (higher = more potent) |
| --- | --- |
| TTCATGACAATGCTGAAGCGGT | -0.245 |
| TTGAGGTTCAGGCTCTTCTTGG | -1.01 |
| TTCAGCAATGTGCTGATCTTGA | -0.209 |
| TAGCTCAAACACCTGCTTCTTC | -0.118 |
| TTGCATTTTGATTAAACCTTGC | -0.249 |
| TAGAGTTGTGCTCACGTGCCAC | -0.638 |
| TTTTGATTAAACCTTGCTGGGC | -0.764 |

The sequences below were run against INO80B in the same assay as above. Conditions: shRNA.

| Sequence | sensor-assay potency score (higher = more potent) |
| --- | --- |
| TCTGGGATCACAGTGAAGGTAG | 0.138 |
| TTACTGTCTTCATCCAGCCAGG | -0.737 |
| TTTTCTTGTGCACTCCATGGCC | -0.4 |
| TTCCTGATGGTGTTTCTTCTTG | -0.564 |
| TAACCCTCCTGATAGGTCCCGA | -0.336 |
| TTTGAGTTTGAGCTGAGGCTTG | -0.36 |
| TTGAGTTTGAGCTGAGGCTTGG | -0.366 |
| TTATCCACAACCATAAGGGGAG | -0.805 |
| TTGTGTTTCTTCTTGTGCTTCT | 0.567 |
| ATTACTGTCTTCATCCAGCCAG | -0.0733 |
| ATTATCCACAACCATAAGGGGA | -1.17 |
| TTCTTGTGCACTCCATGGCCAT | -1.62 |

Each sequence was assayed against INO80C in the same assay as above. Conditions: shRNA.

| Sequence | sensor-assay potency score (higher = more potent) |
| --- | --- |
| TGTAGTTGGCAAGCAGACCTGA | -0.0597 |
| TTGGAGGGAAAACACACACTAA | -1.27 |
| TACTGAAGTAGTTAGGATCGTT | 0.332 |
| TTCTGTTCTTCTTGCCAGCTAC | -0.723 |
| ATTTGTTTCAGGTTCTTCCAGG | -0.776 |
| TTGCTGTTCCGGACTATTCCGG | -0.701 |
| TTACTTGAGGCAACAACTGAAG | -0.863 |
| TTCAATGGTGCTGAACCGCAGT | -0.122 |
| TTTACTTGAGGCAACAACTGAA | 0.108 |
| TTTTGAAACAGCTTTCCACTTC | 0.164 |
| TGAAACATCAGAATACTTCTTA | 1.15 |
| TATAATTTAATTCAGCAGGAAA | -1.3 |

Each sequence was assayed against INPP5F in the same assay as above. Conditions: shRNA.

| Sequence | sensor-assay potency score (higher = more potent) |
| --- | --- |
| TAGACTTAGTCGTTGATACTGG | -0.136 |
| TTGCTTGGTGATCTGCAGCATC | -0.92 |
| TTCGTTTATAGCGCATTCCTGC | -0.611 |
| TTGGGTAATACTAGCAACCTGG | -0.472 |
| TACCAAGTTAATAATAACCTGT | -0.241 |
| TTACTTTATCAACTTCATCATC | -1.34 |
| TTCCTTTTCACTTCTGTCCAGC | -0.59 |
| TTCTTTGTATCTGTAGTGCAGT | -0.359 |
| TTCACTTCTGTCCAGCCGCGGT | -1.35 |
